Measured values as given in PubChem BioAssay (NCI).
The panel holds about 83,000 compounds, 20% with a hit somewhere; the sample as a whole holds those more often.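 Plates (96-well) were seeded with cells, treated with compound at one concentration, and incubated for 48 hours before percent growth was determined.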 The source made the active and inactive calls. The calls were made as follows: active = growth percent below 10; inactive = the rest.

Legend:
Experiment in all cases: NCI-60 one-dose screen, 48 h (100 = growth as untreated, 0 = no growth, -100 = all killed)
Details in all cases: 10 µM unless noted
HCT-15 colon = system: HCT-15 colon
HT29 colon = system: HT29 colon
SNB-75 CNS = system: SNB-75 CNS
SNB-19 CNS = system: SNB-19 CNS
U251 CNS = system: U251 CNS
PC-3 prostate = system: PC-3 prostate
SK-MEL-5 melanoma = system: SK-MEL-5 melanoma
UACC-62 melanoma = system: UACC-62 melanoma
LOX IMVI melanoma = system: LOX IMVI melanoma
SK-MEL-28 melanoma = system: SK-MEL-28 melanoma
SK-MEL-2 melanoma = system: SK-MEL-2 melanoma
EKVX NSCLC = system: EKVX NSCLC
SN12C renal = system: SN12C renal
UO-31 renal = system: UO-31 renal
TK-10 renal = system: TK-10 renal
ACHN renal = system: ACHN renal
CAKI-1 renal = system: CAKI-1 renal
A498 renal = system: A498 renal
CCRF-CEM leukemia = system: CCRF-CEM leukemia
MOLT-4 leukemia = system: MOLT-4 leukemia

Measured: growth

Cn1cc(-c2nonc2-c2c[nH]c3ccccc23)c2cc(Br)ccc21
active: HT29 colon 8.18%
inactive: HCT-15 colon 18.5% | SNB-75 CNS 46.3% | SNB-19 CNS 49.7% | U251 CNS 29.8% | PC-3 prostate 41.7% | SK-MEL-5 melanoma 48% | UACC-62 melanoma 34.2% | LOX IMVI melanoma 19% | SK-MEL-28 melanoma 60.8% | SK-MEL-2 melanoma 41% | EKVX NSCLC 33.6% | SN12C renal 55% | UO-31 renal 36.8% | TK-10 renal 53.3% | ACHN renal 40.3% | CAKI-1 renal 26.3% | A498 renal 40.3% | CCRF-CEM leukemia 31% | MOLT-4 leukemia 17.8%

CNCCCNc1nc2ccccc2c2c(=O)c3cc(Cl)ccc3sc12
active: HCT-15 colon -19.5% | HT29 colon -92.4% | U251 CNS -87.2% | LOX IMVI melanoma -90.3% | UO-31 renal 7.83% | MOLT-4 leukemia -42%
inactive: SNB-75 CNS 61% | SNB-19 CNS 55.7% | PC-3 prostate 32.8% | SK-MEL-5 melanoma 71.4% | UACC-62 melanoma 10.9% | SK-MEL-28 melanoma 50.8% | SK-MEL-2 melanoma 95.3% | EKVX NSCLC 76.7% | SN12C renal 24.9% | TK-10 renal 68.9% | ACHN renal 13.3% | CAKI-1 renal 43.8% | A498 renal 76.2% | CCRF-CEM leukemia 12.3%

C=C(C)[C@@H]1CC[C@]2(C(=O)N3CCN(C)CC3)CC[C@]3(C)[C@H](CC[C@@H]4[C@@](C)(CCC(=O)O)[C@H](C(=C)C)CC[C@]43C)[C@@H]12
inactive: HCT-15 colon 82.5% | HT29 colon 78% | SNB-75 CNS 76% | SNB-19 CNS 93.6% | U251 CNS 79.7% | PC-3 prostate 55.4% | SK-MEL-5 melanoma 82.7% | UACC-62 melanoma 71.3% | LOX IMVI melanoma 92.5% | SK-MEL-28 melanoma 99% | SK-MEL-2 melanoma 92.2% | EKVX NSCLC 86% | SN12C renal 85.9% | UO-31 renal 50.5% | TK-10 renal 94.3% | ACHN renal 82.8% | CAKI-1 renal 63.1% | A498 renal 53% | CCRF-CEM leukemia 70.7% | MOLT-4 leukemia 61.2%

Cc1sc2nc(NCCN)[nH]c(=O)c2c1C
inactive: HCT-15 colon 92.8% | HT29 colon 95.1% | SNB-75 CNS 67.4% | SNB-19 CNS 87.5% | U251 CNS 95.9% | PC-3 prostate 93.3% | SK-MEL-5 melanoma 96% | UACC-62 melanoma 95.4% | LOX IMVI melanoma 91.3% | SK-MEL-28 melanoma 98.4% | SK-MEL-2 melanoma 103% | EKVX NSCLC 89.6% | SN12C renal 90% | UO-31 renal 91.4% | TK-10 renal 96.9% | ACHN renal 91.2% | CAKI-1 renal 100% | A498 renal 91.8% | CCRF-CEM leukemia 117% | MOLT-4 leukemia 106%

O=S(=O)(NCCNc1nccc(-c2c(-c3ccc(F)c(O)c3)nc3sccn23)n1)c1ccc(Cl)cc1
active: SK-MEL-5 melanoma -18.5% | UACC-62 melanoma -1.12% | SK-MEL-2 melanoma -31.6% | MOLT-4 leukemia 1.03%
inactive: HCT-15 colon 27% | HT29 colon 17.5% | SNB-75 CNS 50.2% | SNB-19 CNS 46.1% | U251 CNS 41.6% | PC-3 prostate 17% | LOX IMVI melanoma 29.6% | SK-MEL-28 melanoma 47.6% | EKVX NSCLC 36.6% | SN12C renal 26.3% | UO-31 renal 11.6% | TK-10 renal 44.8% | ACHN renal 19.8% | CAKI-1 renal 19.5% | A498 renal 30.8% | CCRF-CEM leukemia 14.2%

Clc1cccc(C2Cc3cnccc3-c3[nH]c4ccncc4c32)c1 (stereo not given)
active: SK-MEL-5 melanoma -60.2% | MOLT-4 leukemia 9.28%
inactive: HCT-15 colon 25.2% | HT29 colon 40.9% | SNB-75 CNS 73.6% | SNB-19 CNS 53.9% | U251 CNS 36.9% | PC-3 prostate 21.1% | UACC-62 melanoma 36.5% | LOX IMVI melanoma 39.7% | SK-MEL-28 melanoma 62.7% | SK-MEL-2 melanoma 61% | EKVX NSCLC 42.9% | SN12C renal 56.4% | UO-31 renal 39.1% | TK-10 renal 53.3% | ACHN renal 42.1% | CAKI-1 renal 50.8% | A498 renal 39% | CCRF-CEM leukemia 49.7%

C#Cc1cccc(NC(=O)C2CCCCN2C(=O)CCl)c1 (stereo not given)
active: HCT-15 colon -54.7% [8.25 µM] | HT29 colon -52.5% [8.25 µM] | SNB-75 CNS -5.47% [8.25 µM] | U251 CNS -62.2% [8.25 µM] | PC-3 prostate -7.93% [8.25 µM] | SK-MEL-5 melanoma -81.7% [8.25 µM] | UACC-62 melanoma -84.8% [8.25 µM] | LOX IMVI melanoma -74.6% [8.25 µM] | SK-MEL-28 melanoma 2% [8.25 µM] | SK-MEL-2 melanoma -51.7% [8.25 µM] | SN12C renal -92.3% [8.25 µM] | UO-31 renal -97.3% [8.25 µM] | TK-10 renal 9.36% [8.25 µM] | ACHN renal -97.3% [8.25 µM] | CAKI-1 renal -95.5% [8.25 µM] | CCRF-CEM leukemia -11.9% [8.25 µM] | MOLT-4 leukemia -13.7% [8.25 µM]
inactive: SNB-19 CNS 20.1% [8.25 µM] | EKVX NSCLC 19.6% [8.25 µM] | A498 renal 58.5% [8.25 µM]

C#CCOc1cccc(Nc2ncnc3c2ncn3C2CCN(C(=O)CCl)C2)c1 (stereo not given)
inactive: SNB-19 CNS 13.7% | A498 renal 85.9%
active: HCT-15 colon 1.63% | HT29 colon -68.4% | SNB-75 CNS -3.65% | U251 CNS -92% | PC-3 prostate -14.2% | SK-MEL-5 melanoma -85.7% | UACC-62 melanoma -66% | LOX IMVI melanoma -86.5% | SK-MEL-28 melanoma -43.9% | SK-MEL-2 melanoma -0.328% | EKVX NSCLC 5.11% | SN12C renal -71.3% | UO-31 renal -97.8% | TK-10 renal -83.8% | ACHN renal -98.9% | CAKI-1 renal -97.4% | CCRF-CEM leukemia -28% | MOLT-4 leukemia -26.8%

O=C1NC(=O)C(c2coc3cc(Br)ccc23)=C1c1c[nH]c2ccccc12
inactive: HCT-15 colon 25% | HT29 colon 20.6% | SNB-19 CNS 58% | U251 CNS 29.6% | PC-3 prostate 67.2% | SK-MEL-5 melanoma 80.7% | UACC-62 melanoma 35.6% | LOX IMVI melanoma 44% | SK-MEL-28 melanoma 71.5% | SK-MEL-2 melanoma 34.1% | EKVX NSCLC 54% | SN12C renal 55% | UO-31 renal 58% | TK-10 renal 80.8% | ACHN renal 71.3% | CAKI-1 renal 39.2% | CCRF-CEM leukemia 29.1% | MOLT-4 leukemia 26%
active: SNB-75 CNS -2.44% | A498 renal 5.34%

O=C(c1cccc(N2CCOCC2)n1)c1c[nH]c2ccccc12
inactive: HCT-15 colon 95.7% | HT29 colon 105% | SNB-75 CNS 82% | SNB-19 CNS 99.4% | U251 CNS 91.7% | PC-3 prostate 83.5% | SK-MEL-5 melanoma 93.8% | UACC-62 melanoma 82.8% | LOX IMVI melanoma 93% | SK-MEL-28 melanoma 98.6% | SK-MEL-2 melanoma 103% | EKVX NSCLC 76.3% | SN12C renal 89.9% | UO-31 renal 66.9% | TK-10 renal 120% | ACHN renal 86.5% | CAKI-1 renal 76% | A498 renal 85.2% | CCRF-CEM leukemia 97.2% | MOLT-4 leukemia 100%

CCN(CC)CCCNc1cc(OC)c(OC)c2cccnc12
inactive: HCT-15 colon 72% | HT29 colon 83.7% | SNB-75 CNS 102% | SNB-19 CNS 63.5% | U251 CNS 52.6% | PC-3 prostate 54.8% | SK-MEL-5 melanoma 62.4% | UACC-62 melanoma 60.6% | LOX IMVI melanoma 34.2% | SK-MEL-28 melanoma 93.8% | SK-MEL-2 melanoma 88.1% | EKVX NSCLC 100% | SN12C renal 57.3% | UO-31 renal 46.6% | TK-10 renal 98.9% | ACHN renal 42.3% | CAKI-1 renal 52.5% | A498 renal 81.8% | CCRF-CEM leukemia 74.6% | MOLT-4 leukemia 52.8%

O=C1Nc2ccc(Cl)cc2/C1=C/c1ccc[nH]1
inactive: HCT-15 colon 34.2% | HT29 colon 107% | SNB-75 CNS 114% | SNB-19 CNS 106% | U251 CNS 100% | PC-3 prostate 111% | SK-MEL-5 melanoma 77.5% | UACC-62 melanoma 102% | LOX IMVI melanoma 95.5% | SK-MEL-28 melanoma 129% | SK-MEL-2 melanoma 96.2% | EKVX NSCLC 32.8% | SN12C renal 87.5% | UO-31 renal 47.7% | TK-10 renal 61.4% | ACHN renal 59.6% | CAKI-1 renal 45.7% | A498 renal 134% | CCRF-CEM leukemia 96.2% | MOLT-4 leukemia 83.4%

Cc1ccc2c(c1)=C/C(=C\c1cc(-c3ccccc3)[nH]c1O)C(=O)N=2
active: HT29 colon 7.77% | SK-MEL-2 melanoma 3.31%
inactive: HCT-15 colon 26.7% | SNB-75 CNS 48% | SNB-19 CNS 34.1% | U251 CNS 40.1% | PC-3 prostate 61.2% | SK-MEL-5 melanoma 47% | UACC-62 melanoma 29.9% | LOX IMVI melanoma 35.8% | SK-MEL-28 melanoma 60.8% | EKVX NSCLC 52% | SN12C renal 42.5% | UO-31 renal 55.4% | TK-10 renal 68.3% | ACHN renal 65.6% | CAKI-1 renal 42.3% | A498 renal 24.7% | CCRF-CEM leukemia 20% | MOLT-4 leukemia 18.8%
